Measurements reported in PubChem BioAssay AID2015 (National Center for Advancing Translational Sciences (NCATS), 2009).
The other results are listed elsewhere or left out. Records with an inconclusive call do not appear. Calls of active or inactive are those of the source. The call rests on the fitted dose curve; in most records, active means well fitted inhibition curve with a large enough effect; inconclusive means small, poorly fitted or top-dose-only effect; inactive means flat fitted curve, though single readings scatter.

What follows are compounds tested against Galactokinase (Homo sapiens) (UniProt P51570) (assay: Confirmation Assay for Inhibitors of Human Galactokinase (GALK)). Details: purified GALK, Kinase-Glo ATP depletion luminescence; series mostly up to 115 µM.
From the text: NIH Molecular Libraries Probe Production Centers Network [MLPCN] NIH Chemical Genomics Center [NCGC] MLPCN Grant: R03 MH085689-01 Assay Submitter (PI): Kent Lai (University of Utah School of Medicine, 50 N Mario Capecchi Drive, Salt Lake City, UT 84132) NCGC Assay Overview Inherited deficiency of galactose-1-phosphate uridyltransferase (GALT) can result in a potentially lethal disorder called Classic Galactosemia (OMIM 230400). Several lines of evidence indicate that an elevated level of galactose-1-phosphate (gal-1-p), the product of galactokinase (GALK), is a major, if not sole, pathogenic mechanism in patients with classic galactosemia. Therefore, finding inhibitors of GALK is a potential novel therapy for this inherent metabolic disease and is the long term goal of this project. Active compounds observed in the qHTS GALK assay (AID: 1868) were cherry picked and re-screened for validation. GALK (provided by Kent Lai) was assayed using ATP and D-(+)-Galactose (Sigma-Aldrich cat# G0750) as substrates. Promega Kinase-Glo Plus (cat# V3774) technology was used to detect the residual ATP following kinetic reaction. Briefly, the Kinase-Glo Plus contains Ultra-Glo [1] luciferase and D-luciferin which generates a bioluminescence signal from the remaining ATP. Kinase reactions with and without GALK were used as negative and positive controls together with Protein Tyrosine Phosphatase CD45 inhibitor (EMD Bioscience cat# 540215) which is shown to inhibit GALK activity.
NCGC Assay Protocol Summary: Three uL/well of ATP-buffer solution (35 uM ATP, 20mM HEPES pH8.0, 5 mM MgCl2, 60 mM NaCl, 1 mM DTT, 0.01% BSA final concentration) was dispensed into 1536-well, assay plates (Greiner, solid white medium-binding plates) with Aurora Discovery BioRAPTR Flying Reagent Dispenser (FRD; Beckton-Dickenson). Compound and control solution (23 nL) was transferred to the assay plate using the Kalypsys 1536-pin tool apparatus. One uL/well GALK-galactose solution (5 nM GALK, 100 uM galactose, 20 mM HEPES pH8.0, 5 mM MgCl2, 60 mM NaCl, 1 mM DTT, 0.01% BSA final concentration) was then added using the FRD yielding a total kinase reaction volume of 4 uL/ well. After 1 hour of room temperature incubation, 4 uL Kinase-Glo Plus reagent was added for a final assay volume of 8 uL/well. Luminescence was detected with the ViewLux plate reader (Perkin Elmer, Waltham, MA) after 2 min incubation using a 1 sec exposure time and 2x binning.

Galactokinase (Homo sapiens), sequence (P51570 whole entry, looked up): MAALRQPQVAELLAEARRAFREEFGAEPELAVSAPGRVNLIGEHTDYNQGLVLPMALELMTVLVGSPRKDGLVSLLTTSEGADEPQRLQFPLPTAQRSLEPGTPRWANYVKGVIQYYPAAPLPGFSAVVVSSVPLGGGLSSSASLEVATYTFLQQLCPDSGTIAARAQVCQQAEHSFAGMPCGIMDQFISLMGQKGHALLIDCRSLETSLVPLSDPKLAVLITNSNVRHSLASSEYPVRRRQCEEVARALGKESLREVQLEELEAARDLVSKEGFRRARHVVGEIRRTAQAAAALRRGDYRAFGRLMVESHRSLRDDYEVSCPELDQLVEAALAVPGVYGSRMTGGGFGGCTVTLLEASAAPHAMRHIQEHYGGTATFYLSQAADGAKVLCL

Potency, inactive:
COc1cccc2cc(-c3cc(=O)oc4cc(C)c(O)cc34)oc12

Potency, active:
N#Cc1c(N2CCCCC2)nc(N)c2c(N)nc(SCC(=O)O)cc12 21.1 µM
CCOC(=O)c1c(C)[nH]c2c1-c1ccccc1C(=O)C2=O 1.68 µM
CCS(=O)(=O)C1=NSC2=NC(=O)/C(=C\c3ccc(OS(=O)(=O)c4ccccc4)cc3)C(=N)N21 26.6 µM
Oc1c(Cl)cc(Cl)c(Cl)c1Cc1c(O)c(Cl)cc(Cl)c1Cl 21.1 µM
N#C/C(=C(/O)Cc1cccc2ccccc12)c1nc2ccccc2s1 33.5 µM
